“And” between values parts separate entries of the source, which are not always exact repeats. Identical values can stand only once. Results filed as inconclusive are left out. Where a call stands in place of a potency, no number is given. Some compounds were tested as several samples or in several runs, with calls that do not always agree. The source made the active and inactive calls. The call rests on the fitted dose curve; in most records, active means well fitted curve in the direction sought with a large enough effect; inconclusive means small, poorly fitted or top-dose-only effect, or another doubt; inactive means no such curve, though single readings can be large; an effect the other way counts as inactive or inconclusive.
Biological target: Arylsulfatase A (Homo sapiens) (UniProt P15289)
Assay: qHTS screen for enhancers of Arylsulfatase A (ASA1): LOPAC Validation Assay (AID 720538); further: potency means the concentration at half of the fitted maximal effect
Conditions: ASA enzyme activity, LOPAC qHTS enhancer assay; series mostly up to 57.5 µM
In short: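 Cell-based enhancement test: residual ASA activity in SV40-transformed I179S patient fibroblasts is measured by pNCS turnover (0.5mM final, 14h, room temperature) following 48h compound incubation; higher fluorescence indicates activation.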

Arylsulfatase A (Homo sapiens), sequence (P15289 whole entry, looked up): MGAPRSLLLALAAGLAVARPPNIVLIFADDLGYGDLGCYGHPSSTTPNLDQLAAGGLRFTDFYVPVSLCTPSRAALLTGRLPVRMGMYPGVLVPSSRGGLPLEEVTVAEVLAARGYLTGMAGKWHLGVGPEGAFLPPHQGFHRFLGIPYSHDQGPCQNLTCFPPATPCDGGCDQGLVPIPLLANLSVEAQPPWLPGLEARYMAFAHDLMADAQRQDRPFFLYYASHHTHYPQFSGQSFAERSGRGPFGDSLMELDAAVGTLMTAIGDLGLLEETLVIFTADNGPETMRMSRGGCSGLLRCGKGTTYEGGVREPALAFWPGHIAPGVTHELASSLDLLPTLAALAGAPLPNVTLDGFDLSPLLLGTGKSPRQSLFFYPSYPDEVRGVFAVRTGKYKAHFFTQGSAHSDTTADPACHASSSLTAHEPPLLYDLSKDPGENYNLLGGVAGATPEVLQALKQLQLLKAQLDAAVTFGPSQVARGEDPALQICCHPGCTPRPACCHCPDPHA

**Q.** Which Potency does the source give for `CNCCCC1c2ccccc2C=Cc2ccccc21` here?
**A.** inactive

**Q.** Which Potency does the source give for `CCN(CC)CCNC(=O)c1cc(Cl)c(N)cc1OC` here?
**A.** inactive

**Q.** With `CC(C)(C)[C@]1(O)CCN2C[C@H]3c4ccccc4CCc4cccc(c43)[C@@H]2C1` as the compound, how does the Potency read?
**A.** inactive

**Q.** For `C[C@]12C[C@H](O)[C@H]3[C@@H](CCC4=CC(=O)CC[C@@]43C)[C@@H]1CC[C@@H]2C(=O)CO`, which Potency is on record?
**A.** inactive

**Q.** Which Potency does the source give for `CC1=C(CC(=O)O)c2cc(F)ccc2/C1=C\c1ccc(S(C)(=O)=O)cc1` here?
**A.** inactive

**Q.** With `CN1CCN(C2Cc3ccccc3Sc3ccc(Cl)cc32)CC1` (stereo not drawn) as the compound, how does the Potency read?
**A.** inactive

**Q.** With `C=Cc1c(C)c2cc3[nH]c(cc4nc(cc5nc(cc1[nH]2)C(C)=C5CCC(=O)O)C(CCC(=O)O)=C4C)c(C)c3C=C` as the compound, how does the Potency read?
**A.** inactive

**Q.** For `CC(C)C(=O)c1c(C(C)C)nn2ccccc12`, which Potency is on record?
**A.** inactive

**Q.** For `OCc1cc(C(O)CNCCCCCCOCCCCc2ccccc2)ccc1O` (stereo not drawn), which Potency is on record?
**A.** inactive

**Q.** Which Potency does the source give for `N=c1c[n+](N2CCOCC2)[n-]o1` here?
**A.** inactive

**Q.** Which Potency does the source give for `OCCN1CCN(CCCN2c3ccccc3Sc3ccc(Cl)cc32)CC1` here?
**A.** inactive

**Q.** With `CCN(CC)CCCC(C)Nc1c2ccc(Cl)cc2nc2ccc(OC)cc12` (stereo not drawn) as the compound, how does the Potency read?
**A.** inactive

**Q.** Which Potency does the source give for `CC(=O)OCC(=O)[C@@]1(O)CC[C@H]2[C@@H]3CCC4=CC(=O)CC[C@]4(C)[C@H]3C(=O)C[C@@]21C` here?
**A.** inactive

**Q.** With `CC1=C(CC(=O)O)c2cc(F)ccc2/C1=C\c1ccc(S(C)=O)cc1` (stereo not drawn) as the compound, how does the Potency read?
**A.** inactive

**Q.** With `COc1ccc(Cl)cc1C(=O)NCCc1ccc(S(=O)(=O)NC(=O)NC2CCCCC2)cc1` as the compound, how does the Potency read?
**A.** inactive

**Q.** With `CCCCCCCCCCCCCCCC(=O)NCCO` as the compound, how does the Potency read?
**A.** inactive

**Q.** With `CC(C)(C)c1onc(OCP(=O)(O)O)c1CC(N)C(=O)O` (stereo not drawn) as the compound, how does the Potency read?
**A.** inactive and 4.26 µM (active)

**Q.** For `CC(CN(C)C)CN1c2ccccc2CCc2ccccc21` (stereo not drawn), which Potency is on record?
**A.** inactive

System: not listed separately
Assay: qHTS for compounds that reverse cellular toxicity of Amyloid beta (A-beta) peptide in yeast: LOPAC Validation Assay (AID 720559)
Conditions: yeast expressing A-beta; series mostly up to 46.1 µM
In short: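 Here, A-beta-toxic yeast grow with test compounds at 30 C for 48 hr before optical density at 600 nm is recorded; data are normalized against DMSO and the FeCl3-clioquinol control.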

**Q.** For `CN(C)CCCN1c2ccccc2Sc2ccc(Cl)cc21`, which outcome is on record?
**A.** inactive

**Q.** With `CNCCCC1c2ccccc2C=Cc2ccccc21` as the compound, how does the outcome read?
**A.** inactive

**Q.** With `CCN(CC)CCNC(=O)c1cc(Cl)c(N)cc1OC` as the compound, how does the outcome read?
**A.** inactive

**Q.** With `CC(C)(C)[C@]1(O)CCN2C[C@H]3c4ccccc4CCc4cccc(c43)[C@@H]2C1` as the compound, how does the outcome read?
**A.** inactive

**Q.** With `C[C@]12C[C@H](O)[C@H]3[C@@H](CCC4=CC(=O)CC[C@@]43C)[C@@H]1CC[C@@H]2C(=O)CO` as the compound, how does the outcome read?
**A.** inactive

**Q.** With `C#CCN(C)Cc1ccccc1` as the compound, how does the outcome read?
**A.** inactive

**Q.** Which outcome does the source give for `CC1=C(CC(=O)O)c2cc(F)ccc2/C1=C\c1ccc(S(C)(=O)=O)cc1` here?
**A.** inactive

**Q.** Which outcome does the source give for `CNCCC(Oc1ccc(C(F)(F)F)cc1)c1ccccc1` (stereo not drawn) here?
**A.** inactive

**Q.** With `CN1CCN(C2Cc3ccccc3Sc3ccc(Cl)cc32)CC1` (stereo not drawn) as the compound, how does the outcome read?
**A.** inactive

**Q.** With `C=Cc1c(C)c2cc3[nH]c(cc4nc(cc5nc(cc1[nH]2)C(C)=C5CCC(=O)O)C(CCC(=O)O)=C4C)c(C)c3C=C` as the compound, how does the outcome read?
**A.** inactive

**Q.** Which outcome does the source give for `CC(C)C(=O)c1c(C(C)C)nn2ccccc12` here?
**A.** inactive

**Q.** Which outcome does the source give for `OCc1cc(C(O)CNCCCCCCOCCCCc2ccccc2)ccc1O` (stereo not drawn) here?
**A.** inactive

**Q.** With `CCN(CC)CCOC(=O)C1(C2CCCCC2)CCCCC1` as the compound, how does the outcome read?
**A.** inactive

**Q.** With `CSc1ccc2c(c1)N(CCC1CCCCN1C)c1ccccc1S2` (stereo not drawn) as the compound, how does the outcome read?
**A.** inactive

**Q.** For `N=c1c[n+](N2CCOCC2)[n-]o1`, which outcome is on record?
**A.** inactive

**Q.** Which outcome does the source give for `CN(C)CC[C@@H](c1ccc(Cl)cc1)c1ccccn1` here?
**A.** inactive

**Q.** For `COCCOC(=O)C1=C(C)NC(C)=C(C(=O)OC/C=C/c2ccccc2)C1c1cccc([N+](=O)[O-])c1` (stereo not drawn), which outcome is on record?
**A.** inactive

**Q.** For `OCCN1CCN(CCCN2c3ccccc3Sc3ccc(Cl)cc32)CC1`, which outcome is on record?
**A.** inactive

**Q.** Which outcome does the source give for `CCN(CC)CCCC(C)Nc1c2ccc(Cl)cc2nc2ccc(OC)cc12` (stereo not drawn) here?
**A.** inactive

**Q.** With `NC(=O)c1ncn([C@@H]2O[C@H](CO)[C@@H](O)[C@H]2O)n1` as the compound, how does the outcome read?
**A.** inactive

**Q.** With `C[C@]12CC[C@@H]3c4ccc(O)cc4CC[C@H]3[C@@H]1CCC2=O` as the compound, how does the outcome read?
**A.** inactive

**Q.** For `CC(=O)OCC(=O)[C@@]1(O)CC[C@H]2[C@@H]3CCC4=CC(=O)CC[C@]4(C)[C@H]3C(=O)C[C@@]21C`, which outcome is on record?
**A.** inactive

**Q.** Which outcome does the source give for `CNCC(O)c1ccc(O)c(O)c1` (stereo not drawn) here?
**A.** inactive

**Q.** For `O=C1N=C(O)CN1/N=C/c1ccc(-c2ccc([N+](=O)[O-])cc2)o1`, which outcome is on record?
**A.** inactive

**Q.** Which outcome does the source give for `CN(C)CCC=C1c2ccccc2CCc2ccccc21` here?
**A.** inactive

**Q.** Which outcome does the source give for `NC1CCN(c2cccc(Cl)n2)CC1` here?
**A.** inactive

**Q.** With `CC1=C(CC(=O)O)c2cc(F)ccc2/C1=C\c1ccc(S(C)=O)cc1` (stereo not drawn) as the compound, how does the outcome read?
**A.** inactive

**Q.** Which outcome does the source give for `Nc1ncnc2c1ncn2[C@@H]1O[C@H](CO)[C@@H](O)[C@H]1O` here?
**A.** inactive

**Q.** Which outcome does the source give for `COc1ccc(Cl)cc1C(=O)NCCc1ccc(S(=O)(=O)NC(=O)NC2CCCCC2)cc1` here?
**A.** inactive

**Q.** With `CCCCCCCCCCCCCCCC(=O)NCCO` as the compound, how does the outcome read?
**A.** inactive

**Q.** For `CNC(=O)Oc1ccc2c(c1)[C@]1(C)CCN(C)[C@@H]1N2C`, which outcome is on record?
**A.** inactive

**Q.** For `CC(C)(C)c1onc(OCP(=O)(O)O)c1CC(N)C(=O)O` (stereo not drawn), which outcome is on record?
**A.** inactive

**Q.** For `CC(CN(C)C)CN1c2ccccc2CCc2ccccc21` (stereo not drawn), which outcome is on record?
**A.** inactive

System: not listed separately
Assay: qHTS for Activators of Parkin Expression: LOPAC Validation Assay (NLuc Reporter) (AID 720572; further: potency means the concentration at half of the fitted maximal effect)
Conditions: Parkin promoter NanoLuc reporter cells, luminescence; series mostly up to 46.1 µM
In short: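 Cells harboring the Parkin-promoter coincidence reporter were treated for 24 h at seven concentrations. NLuc output was measured sequentially after the FLuc channel and scaled between DMSO and positive control values.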

**Q.** For `CN(C)CCCN1c2ccccc2Sc2ccc(Cl)cc21`, which Potency is on record?
**A.** inactive

**Q.** For `CNCCCC1c2ccccc2C=Cc2ccccc21`, which Potency is on record?
**A.** inactive

**Q.** For `CCN(CC)CCNC(=O)c1cc(Cl)c(N)cc1OC`, which Potency is on record?
**A.** inactive

**Q.** For `CC(C)(C)[C@]1(O)CCN2C[C@H]3c4ccccc4CCc4cccc(c43)[C@@H]2C1`, which Potency is on record?
**A.** inactive

**Q.** For `C[C@]12C[C@H](O)[C@H]3[C@@H](CCC4=CC(=O)CC[C@@]43C)[C@@H]1CC[C@@H]2C(=O)CO`, which Potency is on record?
**A.** inactive

**Q.** For `C#CCN(C)Cc1ccccc1`, which Potency is on record?
**A.** inactive

**Q.** For `CC1=C(CC(=O)O)c2cc(F)ccc2/C1=C\c1ccc(S(C)(=O)=O)cc1`, which Potency is on record?
**A.** inactive

**Q.** With `CNCCC(Oc1ccc(C(F)(F)F)cc1)c1ccccc1` (stereo not drawn) as the compound, how does the Potency read?
**A.** inactive

**Q.** Which Potency does the source give for `CN1CCN(C2Cc3ccccc3Sc3ccc(Cl)cc32)CC1` (stereo not drawn) here?
**A.** inactive

**Q.** For `C=Cc1c(C)c2cc3[nH]c(cc4nc(cc5nc(cc1[nH]2)C(C)=C5CCC(=O)O)C(CCC(=O)O)=C4C)c(C)c3C=C`, which Potency is on record?
**A.** inactive

**Q.** Which Potency does the source give for `CC(C)C(=O)c1c(C(C)C)nn2ccccc12` here?
**A.** inactive

**Q.** For `OCc1cc(C(O)CNCCCCCCOCCCCc2ccccc2)ccc1O` (stereo not drawn), which Potency is on record?
**A.** inactive

**Q.** For `CCN(CC)CCOC(=O)C1(C2CCCCC2)CCCCC1`, which Potency is on record?
**A.** inactive

**Q.** With `CSc1ccc2c(c1)N(CCC1CCCCN1C)c1ccccc1S2` (stereo not drawn) as the compound, how does the Potency read?
**A.** inactive

**Q.** Which Potency does the source give for `N=c1c[n+](N2CCOCC2)[n-]o1` here?
**A.** inactive

**Q.** With `CN(C)CC[C@@H](c1ccc(Cl)cc1)c1ccccn1` as the compound, how does the Potency read?
**A.** inactive

**Q.** With `COCCOC(=O)C1=C(C)NC(C)=C(C(=O)OC/C=C/c2ccccc2)C1c1cccc([N+](=O)[O-])c1` (stereo not drawn) as the compound, how does the Potency read?
**A.** 5.17 µM (active)

**Q.** Which Potency does the source give for `OCCN1CCN(CCCN2c3ccccc3Sc3ccc(Cl)cc32)CC1` here?
**A.** inactive

**Q.** Which Potency does the source give for `CCN(CC)CCCC(C)Nc1c2ccc(Cl)cc2nc2ccc(OC)cc12` (stereo not drawn) here?
**A.** inactive

**Q.** Which Potency does the source give for `NC(=O)c1ncn([C@@H]2O[C@H](CO)[C@@H](O)[C@H]2O)n1` here?
**A.** inactive

**Q.** Which Potency does the source give for `C[C@]12CC[C@@H]3c4ccc(O)cc4CC[C@H]3[C@@H]1CCC2=O` here?
**A.** inactive

**Q.** With `CC(=O)OCC(=O)[C@@]1(O)CC[C@H]2[C@@H]3CCC4=CC(=O)CC[C@]4(C)[C@H]3C(=O)C[C@@]21C` as the compound, how does the Potency read?
**A.** inactive

**Q.** Which Potency does the source give for `CNCC(O)c1ccc(O)c(O)c1` (stereo not drawn) here?
**A.** inactive

**Q.** Which Potency does the source give for `O=C1N=C(O)CN1/N=C/c1ccc(-c2ccc([N+](=O)[O-])cc2)o1` here?
**A.** inactive

**Q.** With `CN(C)CCC=C1c2ccccc2CCc2ccccc21` as the compound, how does the Potency read?
**A.** inactive

**Q.** For `NC1CCN(c2cccc(Cl)n2)CC1`, which Potency is on record?
**A.** inactive

**Q.** With `CC1=C(CC(=O)O)c2cc(F)ccc2/C1=C\c1ccc(S(C)=O)cc1` (stereo not drawn) as the compound, how does the Potency read?
**A.** inactive

**Q.** For `Nc1ncnc2c1ncn2[C@@H]1O[C@H](CO)[C@@H](O)[C@H]1O`, which Potency is on record?
**A.** inactive

**Q.** For `CCCCCCCCCCCCCCCC(=O)NCCO`, which Potency is on record?
**A.** inactive

**Q.** For `CNC(=O)Oc1ccc2c(c1)[C@]1(C)CCN(C)[C@@H]1N2C`, which Potency is on record?
**A.** inactive

**Q.** For `CC(C)(C)c1onc(OCP(=O)(O)O)c1CC(N)C(=O)O` (stereo not drawn), which Potency is on record?
**A.** inactive

**Q.** For `CC(CN(C)C)CN1c2ccccc2CCc2ccccc21` (stereo not drawn), which Potency is on record?
**A.** inactive
